Measured values: PubChem BioAssay (NCATS)
Results filed as inconclusive are left out. Active and inactive are the calls of the source. Calls follow the shape of the dose curve; as a rule, active = well fitted cell-killing curve with a large enough effect; inconclusive = small, poorly fitted or top-dose-only effect; inactive = no such curve, though single readings can be large or run the other way.

assay: qHTS of pediatric cancer cell lines to identify multiple opportunities for drug repurposing: Confirmatory screen for TC32 cells (AID 1347118); details: TC32 Ewing sarcoma cells viability qHTS; series mostly up to 45.9 µM;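 also: cells exposed to compound for 48 h before the read; nearly all actives have a fitted effect of over 65% in size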
Excerpt: Drug repurposing or repositioning has been offered as a strategy for drug development in oncology programs. This approach has special potential for childhood cancers and other rare or orphan diseases, where the expected return on new drug development has been a disincentive to pharmaceuticals.
In this project we exploit the poly-pharmacology of drugs to discover new indications via phenotypic screening of a panel of 19 well-characterized cell lines derived from solid tumors seen in children and adolescents. The goal is to identify approved drugs with previously unrecognized anticancer properties that has the potential to reveal new mechanisms and biological processes involved in carcinogenesis or drug resistance. We employed a titration-based paradigm (quantitative high-throughput screening or qHTS), where all compounds were tested at multiple concentrations for their effect on cell viability. Concentration-response curves (CRCs) were derived directly from the primary screen, and both potency and efficacy values were used to identify compounds with robust bioactivity profiles. We screened the NIH Chemical Genomics Center (NCGC) Pharmaceutical Collection (NPC) and Mechanism Interrogation Plate (MIPE) small molecule collections of approved and investigational compounds against these cell lines; and measured metabolically active cells after 48 hours of compound treatment as a proxy for cell viability.
Assay Submitter: Nathalia J. Martinez, National Center for Advancing Translational Sciences, National Institutes of Health, Rockville, MD, USA; email: natalia.martinez@nih.gov
[1] Shen, M et al. Quantitative high-throughput phenotypic screening of pediatric cancer cell lines identifies multiple opportunities for drug repurposing. Oncotarget 2017 Dec 19;9(4):4758-4772. PMID 29435139.
The cells were obtained from University of North Carolina (UNC), Pediatric Preclinical Testing Program (PPT), and Coriell Institute (CI).
qHTS cell viability assay:
Cells were assayed in growth media at a density of 500-1,000 cells/well. Five microliters of cells were dispensed into 1,536-well, white, solid-bottom, TC-treated plates (Greiner Bio One) using a multidrop dispenser and incubated at 37 degrees C, 5% CO2, under a humidified atmosphere for 5 hours. Twenty-three nanoliters of compounds and controls (neutral control DMSO or positive control bortezomib at final concentration of 2.3 uM) were subsequently transferred by Kalypsys pintool. For primary screens, the MIPE collection was tested at 11-point dilutions (final concentrations range from 0.78 nM to 46 µM) and the NPC collection at 8-point dilutions (final concentrations range from 0.59 nM to 46 µM). Compounds tested in follow-up screens were assayed at 11-point dilutions. Cells were incubated for 48 hours, followed by addition of 3 uL of CellTiter-Glo (Promega). After a 15min incubation at room temperature, samples were analyzed for luminescence intensity using a ViewLux High-throughput CCD imager equipped with clear filters.
Potency is read from the fitted curve at half-maximal effect.

| SMILES | Potency |
| --- | --- |
| Cc1ccc(C(N)=O)cc1Nc1nccc(-c2cn(C(C)C)c3cnccc23)n1 | 7590 nM (active) |
| CC1(C)CCC(c2ccc(Cl)cc2)=C(CN2CCN(c3ccc(C(=O)NS(=O)(=O)c4ccc(N[C@H](CCN5CCOCC5)CSc5ccccc5)c(S(=O)(=O)C(F)(F)F)c4)cc3)CC2)C1 | inactive |
| O=C(C=Cc1cccc(S(=O)(=O)Nc2ccccc2)c1)NO | 759 nM (active) |
| Nc1cc(C(F)(F)F)c(-c2cc(N3CCOCC3)nc(N3CCOCC3)n2)cn1 | 4140 nM (active) |
| Cc1nc2ccc(CN(C)c3ccc(C(=O)N[C@@H](CCC(=O)O)C(=O)O)s3)cc2c(=O)[nH]1 | 52.2 nM (active) |
| COCCn1c2c([n+](Cc3cnccn3)c1C)C(=O)c1ccccc1C2=O | 18.5 nM (active) |
| O=C(NC1CCNCC1)c1[nH]ncc1NC(=O)c1c(Cl)cccc1Cl | 2400 nM (active) |
| COc1cccc(-c2ccc(NC(=O)C3=C(C(=O)O)CCC3)c(F)c2)c1 | 18500 nM (active) |
| O=c1[nH]nc(Sc2ncc([N+](=O)[O-])s2)n1-c1ccc2c(c1)OCCO2 | 6570 nM (active) |
| C=CC(=O)Nc1cc2c(Nc3ccc(F)c(Cl)c3)ncnc2cc1C#CC(C)(C)N1CCN(C)CC1 | 3020 nM (active) |
| NC(=O)c1cccc2cn(-c3ccc([C@@H]4CCCNC4)cc3)nc12 | 1650 nM (active) |
| CS(=O)(=O)N1CCN(Cc2cc3nc(-c4cccc5[nH]ncc45)nc(N4CCOCC4)c3s2)CC1 | 1350 nM (active) |
| Cc1nc(N)ncc1-c1nc(N2CCOCC2)c2sc(C(C)(C)O)cc2n1 | 2330 nM (active) |
| COc1cc2c(NC3CCN(C(C)C)CC3)nc(C3CCCCC3)nc2cc1OCCCN1CCCC1 | 4140 nM (active) |
| COc1c(OCCCN2CCOCC2)ccc2c3n(c(=NC(=O)c4cnc(N)nc4)nc12)CCN3 | 1020 nM (active) |
| CC[C@H]1CN2CCc3cc(OC)c(OC)cc3[C@H]2C[C@@H]1C[C@@H]1NCCc2cc(OC)c(OC)cc21 | 233 nM (active) |
| CC(=O)Nc1nc(C)c(-c2ccc(Cl)c(S(=O)(=O)NCCO)c2)s1 | 7370 nM (active) |
| CNC(=O)c1c(F)cccc1Nc1nc(Nc2cc3c(cc2OC)CCN3C(=O)CN(C)C)nc2[nH]ccc12 | 522 nM (active) |
| C=CC(=O)Nc1cccc(Oc2nc(Nc3ccc(N4CCN(C)CC4)cc3OC)ncc2Cl)c1 | 14700 nM (active) |
| CCn1nnc2c(N3CCOCC3)nc(-c3ccc(NC(=O)Nc4ccc(C(=O)N5CCN(C)CC5)cc4)cc3)nc21 | 293 nM (active) |

| SMILES | Potency |
| --- | --- |
| Cc1cc(Nc2ncnc3ccc(-c4ccc(CNCCS(C)(=O)=O)o4)cc23)ccc1Oc1ccn2ncnc2c1 | 18500 nM (active) |
| CCS(=O)(=O)c1cccc(-c2cc(C(=O)NC3CCN(C)CC3)c(C)c3[nH]c4ncc(C)cc4c23)c1 | 117 nM (active) |
| Cc1ccc(-c2ncn(-c3ccc(Nc4nccc(-c5cccc(N6CCOCC6)c5)n4)cc3)n2)cn1 | 135 nM (active) |
| O=C(O)c1ccc2cc(-c3ccc(O)c(C45CC6CC(CC(C6)C4)C5)c3)ccc2c1 | 585 nM (active) |
| CC(C)c1cc(C(=O)N2Cc3ccc(CN4CCN(C)CC4)cc3C2)c(O)cc1O | 465 nM (active) |
| Cc1cc(Nc2cc(N3CCN(C)CC3)nc(Sc3ccc(NC(=O)C4CC4)cc3)n2)n[nH]1 | 92.8 nM (active) |
| COc1ccc(OC)c(-c2nnc3ccc(-c4ccc(OC)c(O[C@@H]5CCOC5)c4)nn23)c1 | 2930 nM (active) |
| CC(C)(C)c1cnc(CSc2cnc(NC(=O)C3CCNCC3)s2)o1 | 465 nM (active) |
| CNC(=O)CN1CCC(Oc2cc3c(Nc4cccc(Cl)c4F)ncnc3cc2OC)CC1 | 1040 nM (active) |
| Cc1[nH]nc2ccc(-c3cncc(OC[C@@H](N)Cc4ccccc4)c3)cc12 | 2930 nM (active) |
| CCNC(=O)Nc1ccc2ncc(Nc3ccc(C)cc3)nc2n1 | inactive |
| Cc1c(NC(=O)OC[C@@H]2COCCN2)cn2ncnc(Nc3ccc4c(cnn4Cc4cccc(F)c4)c3)c12 | 26100 nM (active) |
| Cc1ccc(C(=O)Nc2ccc(CN3CCN(C)CC3)c(C(F)(F)F)c2)cc1C#Cc1cnc2cccnn12 | 3.7 nM (active) |
| NCC(=O)Nc1ccc(-n2nc(C(F)(F)F)cc2-c2ccc3c(ccc4ccccc43)c2)cc1 | 1470 nM (active) |
| Nc1ccccc1NC(=O)c1ccc(CNC(=O)OCc2cccnc2)cc1 | 3020 nM (active) |
| CCOc1cc2ncc(C#N)c(Nc3ccc(F)c(Cl)c3)c2cc1NC(=O)C=CCN(C)C | 58.5 nM (active) |
| Cc1cc(N2CCOCC2)cc2[nH]c(-c3c(NC[C@@H](O)c4cccc(Cl)c4)cc[nH]c3=O)nc12 | 465 nM (active) |
| Cc1c(C)n(Cc2ccc(-c3ccccc3C(=O)O)cc2)c2ccc(C(=O)N[C@@H](C)c3ccc([N+](=O)[O-])cc3)cc12 | inactive |
| CCn1cc(-c2ccnc3[nH]c(-c4cccc(CN(C)C)c4)cc23)c(-c2ccc(NC(=O)N(C)C)cc2)n1 | 46.5 nM (active) |
| CNC(=O)c1nn(C)c2c1C(C)(C)Cc1cnc(Nc3ccc(N4CCN(C)CC4)cc3)nc1-2 | 1650 nM (active) |
